# The supplement of paper PMC3334620
# The full ranking holds about 33,000 sequences; the median of “E-score (-0.5 to 0.5)” is about -0.016, and the highest 2% start at about 0.32. What follows is part of a selection rich in the highest values, with near analogues and random picks from the rest.
# Biological target: T1, Stp1 (UniProt B3LFK1)
# T1 sequence: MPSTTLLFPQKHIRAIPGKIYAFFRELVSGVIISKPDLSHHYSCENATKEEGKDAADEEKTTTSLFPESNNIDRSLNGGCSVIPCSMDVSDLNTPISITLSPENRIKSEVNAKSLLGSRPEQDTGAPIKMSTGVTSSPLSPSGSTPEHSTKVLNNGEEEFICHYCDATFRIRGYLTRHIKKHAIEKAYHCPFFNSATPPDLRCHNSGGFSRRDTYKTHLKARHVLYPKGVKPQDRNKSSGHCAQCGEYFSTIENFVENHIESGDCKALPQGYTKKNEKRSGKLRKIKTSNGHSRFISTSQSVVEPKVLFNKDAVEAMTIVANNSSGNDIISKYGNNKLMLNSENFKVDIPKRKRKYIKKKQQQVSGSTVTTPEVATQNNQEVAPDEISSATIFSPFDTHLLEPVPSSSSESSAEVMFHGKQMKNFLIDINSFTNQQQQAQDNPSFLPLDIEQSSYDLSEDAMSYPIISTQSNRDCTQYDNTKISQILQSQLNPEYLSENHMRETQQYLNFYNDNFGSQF
# Assay: PBM E-score (8-mer binding enrichment) (E-score (-0.5 to 0.5)); higher = stronger / more preferred TF binding
# Details: protein concentration: 200 nM; construct: GST-full length
# Description: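 Universal 'all 10-mer' protein binding microarrays (Agilent AMADID 015681) probed with GST-tagged S. cerevisiae TFs (full-length or DBD) made by in vitro transcription/translation (PURExpress), about 100-200 nM. Bound TF was detected with fluorescent anti-GST. Each ungapped 8-mer (which stands for itself and its reverse complement) is scored by the PBM enrichment score (E-score), a modified Wilcoxon-Mann-Whitney statistic from -0.5 to +0.5, computed with the Universal PBM Analysis Suite. Scale: above 0.35 generally sequence-specific binding.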
row,Sequence,PBM E-score
1,AGACACGA,-0.124
2,GAGGCAGC,0.0343
3,TCGCCGAA,0.105
4,CCCTTGCA,-0.163
5,CCGCGTGC,0.329
6,GAGCCATA,0.0155
7,ACGGCCCT,0.275
8,CCCCCGTA,-0.238
9,CGTGGCAG,0.239
10,GGGCGTAA,-0.0217
11,AGGCACAC,0.0169
12,ATTTGGTA,0.144
13,AGTTGACC,-0.0773
14,TGGGCACA,0.135
15,ACGGCCAC,0.3
16,CCTGCGGA,0.0839
17,CTTCAAGC,0.0107
18,AGATAGAG,-0.0214
19,ATTGCTAC,0.0429
20,ATGCGCCC,0.158
21,ACTGCGCT,-0.19
22,AGAGTATG,-0.303
23,GAAGGCAC,0.368
24,GGGCGTAC,-0.134
25,GAAGAGGA,-0.286

row,Sequence,PBM E-score
1,ATGCGGTC,0.0837
2,CACATCGC,-0.115
3,TATCGTCA,-0.0796
4,AGCCGCCG,0.361
5,CCCGGCGA,-0.0779
6,GAAGCGCC,0.337
7,GGGCTAGA,-0.142
8,ACCCAACT,-0.178
9,GACACGCC,0.105
10,GGGCATAC,-0.00074
11,GAGGCGCA,0.338
12,CACGCGCC,0.291
13,GGGCATCA,0.104
14,GCGCGGGA,0.163
15,AGCCATCC,0.0193
16,CTGAAAGC,0.0435
17,ACGCCGAT,0.23
18,CGACTCGA,-0.115
19,CGTAAGGA,-0.0941
20,GGCATCGA,0.327
21,CTATGGTA,-0.0844
22,CTGAGGCA,0.192
23,CCTAACAC,0.067
24,AGGAGAAT,-0.17
25,GATCCATA,0.134

row,Sequence,PBM E-score
1,GGGCGTTA,0.206
2,AGCGTTTA,-0.127
3,CCGCGGAG,0.0416
4,AGCCGCTA,0.119
5,GCCGTACA,0.459
6,CTCGACGA,-0.13
7,ATGCGAAC,-0.103
8,GGGCATAA,0.0801
9,CGGCGTAA,0.39
10,AACAAATT,0.232
11,CAGCGGGA,-0.174
12,AAGTGCCA,0.163
13,AGCCCACT,-0.203
14,ACAGGGGT,-0.338
15,AAGAGGCT,0.0613
16,ACCGTAGA,0.0293
17,ACGCGGTG,0.0603
18,ATGCACTC,-0.0521
19,CGCCCTGA,0.0616
20,CCGGCGGC,0.152
21,GGCGGCGA,0.276
22,AATGCCGC,0.465
23,CGGCAGAC,0.0714
24,TATGCATA,0.00403
25,AGGCATGC,0.144

row,Sequence,PBM E-score
1,GTGCCGGA,0.175
2,ATGAGGTG,-0.0679
3,CATGCCGA,0.188
4,ATGATCAT,0.17
5,ACGGCGGC,0.445
6,ATGGCTTG,-0.0553
7,AGGCCAGA,-0.103
8,GGCGGCTA,0.207
9,CCGTGGGA,0.047
10,GCCGTATA,0.475
11,CAAGAGTC,-0.177
12,AGGGGACA,-0.145
13,ATGGCGAA,0.139
14,CCCGGCTA,-0.148
15,GAGAAGCC,-0.0953
16,CCGCGCGA,0.314
17,AAAGGCGA,0.0862
18,TACGGCTA,0.349
19,GAACGCCA,0.0737
20,ACGGCTCC,0.449
21,GACGCCAC,0.0288
22,AGGCAATC,0.114
23,AGACGGCG,0.463
24,CCTACCTA,-0.0899
25,CGGCGAGA,0.325

row,Sequence,PBM E-score
1,ACACGGCC,0.344
2,CGTAGGAA,-0.0469
3,CGAAAGGC,0.355
4,AAAAGGCG,0.34
5,CAGGCGCC,0.286
6,ACGCACGG,0.419
7,CAACCTTG,0.0792
8,GAGGCGCC,0.414
9,CAAGGCAA,0.264
10,GGGCAGCA,-0.122
11,CCATGCCC,-0.0806
12,AGCGAGGC,0.197
13,ACGTTCCG,-0.106
14,GAAGTGCC,0.309
15,CCGAGGCG,0.333
16,CGCACCGA,0.0478
17,CGCACTCC,-0.172
18,CTTGTGGA,0.016
19,ACAGTCGG,-0.0418
20,CGCCGTCC,0.443
21,AGAGGCGG,0.061
22,AGTCTGTA,-0.18
23,ATGACTTC,0.00281
24,CCGCCGAG,0.083
25,TCCGTGAA,0.0172

row,Sequence,PBM E-score
1,CATGCCCA,-0.249
2,CCGTATCA,0.327
3,CTGTGATC,-0.0819
4,CTGCCTGA,-0.0731
5,CAGGCGGC,0.3
6,CATACTTC,-0.12
7,ACTCCCAG,-0.264
8,CATTTTGG,0.114
9,AAGGCCGT,0.358
10,ACTGCCGG,0.0822
11,ACGTGCCG,0.39
12,ATGAGGCC,0.0892
13,ACGCACGA,0.237
14,ACCACGGA,-0.0752
15,GCGCGGAA,0.263
16,GCCTGGAA,-0.133
17,AAGCGTAC,-0.161
18,CGGCGTAG,0.335
19,TTGAACAA,0.0506
20,GCAGCATA,0.0149
21,AGCACGGC,0.451
22,ACGCGCCC,0.289
23,GAGGCACC,0.239
24,CAGCAGTA,-0.0846
25,CGATGCCG,0.415

row,Sequence,PBM E-score
1,ACCGTGGG,-0.27
2,CTTGGCAA,-0.119
3,ACGGCTTA,0.375
4,CATACGGG,0.224
5,TGGCGCAA,0.298
6,AATCGTAC,0.12
7,AAGGCTCT,0.21
8,GCCGCCGC,0.424
9,CTCACAAA,0.109
10,CCTCGGGA,-0.121
11,AGGGCACA,0.334
12,AAGGCCGG,0.128
13,GGGCCGCA,0.285
14,CGCGCCAC,0.286
15,CGATCAAG,-0.0842
16,AAAAACGA,0.128
17,ACCCGAGA,-0.282
18,CAACGCAC,0.0556
19,GAGATAGA,-0.0115
20,TGCCTCAA,-0.019
21,ATGCGGCA,0.467
22,TATAAATA,0.198
23,CCACCTGC,-0.021
24,GAATGCCA,0.134
25,AGACGCGC,0.0493

row,Sequence,PBM E-score
1,AAACGGAT,0.259
2,CGGAGGAA,-0.229
3,CACCGTAA,0.00961
4,AGACTTTC,-0.256
5,AGAGAGCA,-0.213
6,AGATCAGG,-0.173
7,CCTAGCCA,-0.0258
8,ACGCGGAT,0.236
9,CGGCGATC,0.373
10,ATTCCTAC,0.0636
11,CCGCCGTC,0.255
12,AGCCGTGC,0.465
13,CCCGTGTA,0.0889
14,CTCACGGA,0.0462
15,CCATAAAG,-0.0597
16,AGGCACGG,0.397
17,CACCACGA,-0.0238
18,AAGTCCGT,-0.0471
19,AGCTTACA,0.0627
20,CCTGCTTA,-0.0853
21,AGAAGGCG,0.2
22,CGCCCTGC,0.346
23,TGCACCAA,-0.0793
24,CCGGCGAC,-0.167
25,GGGGCACC,0.0924

row,Sequence,PBM E-score
1,CATGCAAA,0.112
2,CGCCGCAA,0.421
3,ACCTCGTA,-0.0684
4,GAGCTCTA,-0.101
5,CGCTAAAG,0.0823
6,AGGGTAAC,-0.165
7,TAGGCGCA,0.155
8,CAGGGCGC,0.363
9,CTCCTGCA,-0.244
10,CCAACAAG,0.00906
11,CGGCGTAC,0.36
12,ACTCAAGA,-0.0476
13,CATAGGGC,0.152
14,TCCGGCAA,-0.00549
15,GCAGGAGA,-0.303
16,ACGCGCGC,0.289
17,GGCCACAC,0.0354
18,GGCGCTGA,0.327
19,AGCGGCTC,0.388
20,AATGGTCT,-0.0756
21,GAGACGGA,0.065
22,CGACGGCG,0.353
